Among the data in ChEMBL document CHEMBL3988442, “University of Dundee, Small-Polar-MMV Screening Library” (2021) are Percent Effect values, retold here.

Molecules are shown by their SMILES. Entries with a potency or affinity are not part of this list.

In the first assay the target is Protein translocase subunit SecA (Escherichia coli (strain K12)) (UniProt P10408). Nature of the assay: Assay to Identify E. coli SecA ATPase Inhibitors. Type of assay: functional. Further details: scale not given: direction of the effect not stated beside the values. Conditions: 30 µM.
Chain of Protein translocase subunit SecA (Escherichia coli (strain K12)) (P10408 whole entry): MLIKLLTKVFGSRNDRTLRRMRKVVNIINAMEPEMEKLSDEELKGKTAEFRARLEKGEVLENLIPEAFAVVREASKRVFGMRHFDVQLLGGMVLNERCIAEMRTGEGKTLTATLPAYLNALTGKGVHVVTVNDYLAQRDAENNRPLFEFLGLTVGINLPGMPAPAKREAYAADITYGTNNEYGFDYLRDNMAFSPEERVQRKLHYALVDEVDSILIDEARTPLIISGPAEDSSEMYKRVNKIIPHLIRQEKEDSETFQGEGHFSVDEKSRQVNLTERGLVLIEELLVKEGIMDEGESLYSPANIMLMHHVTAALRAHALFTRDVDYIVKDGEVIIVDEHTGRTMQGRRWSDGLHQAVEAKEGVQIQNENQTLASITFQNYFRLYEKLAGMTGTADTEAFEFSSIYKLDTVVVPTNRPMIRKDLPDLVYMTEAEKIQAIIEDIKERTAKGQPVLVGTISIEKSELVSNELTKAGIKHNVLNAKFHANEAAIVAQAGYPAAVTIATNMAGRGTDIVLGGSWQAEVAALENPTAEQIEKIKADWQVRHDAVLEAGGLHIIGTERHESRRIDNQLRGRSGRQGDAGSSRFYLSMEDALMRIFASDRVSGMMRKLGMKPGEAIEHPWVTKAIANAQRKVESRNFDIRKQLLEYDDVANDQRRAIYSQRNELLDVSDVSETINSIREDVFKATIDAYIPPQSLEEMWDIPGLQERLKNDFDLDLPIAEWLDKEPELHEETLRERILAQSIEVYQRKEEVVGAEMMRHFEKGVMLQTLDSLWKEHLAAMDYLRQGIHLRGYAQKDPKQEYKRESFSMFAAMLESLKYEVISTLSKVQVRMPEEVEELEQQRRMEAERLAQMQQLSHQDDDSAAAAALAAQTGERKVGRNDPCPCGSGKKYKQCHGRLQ
Turning to `CC(C)(C)c1n[nH]c(C2CN(C(=O)c3cc(Cl)c[nH]3)CCO2)n1` (stereo not given), the Percent Effect is -6.35%.
Same read-out and setting: then `Cc1nn(CC(C)C)c(N(C)C)c1CNCc1cc2ccccc2[nH]1`, with -3.68%; and `Cc1ccc(CN2C[C@@H]3COC[C@H](NS(C)(=O)=O)[C@@H]3C2)o1`, with -3.56%.
Take `CC(=O)Nc1nc(C2CCN(C(C)=O)CC2)cs1`: the Percent Effect was determined as 0.424%.
The same measure, in the same setting: with `COCC(=O)N1Cc2cn(C)nc2C(COc2cccnc2)C1` (stereo not given) the figure was 1.2%; with `O=C(COCc1nc(-c2ccncc2)no1)N1CCCC1`, -2.71%.
Still for that read-out and setting: with `CCOC(=O)c1sc(NC(=O)CN(C)S(C)(=O)=O)c(C#N)c1C` the figure was -1.3%; with `Cc1ccc([C@]2(O)CC[C@H]3CN(Cc4cc(C)c(O)c(C)c4)C[C@H]32)nc1`, -2.94%.
Same read-out and setting: then `O=C(C1=CCCC1)N1CCO[C@H]2[C@@H](OCC3CC3)CC[C@@H]21`, with -3.62%; and `Cc1nc(C)n(CC2CCCN2CC(=O)NCc2ccco2)n1` (stereo not given), with -0.786%; and `CCOC(=O)NC(C(=O)NCc1ccc(N2CCCCC2)nc1)C(C)C` (stereo not given), with -0.611%.
In the case of `Cc1cc(NC(=O)c2nc(N3CCCC3)ncc2Cl)nc(C(C)C)n1`, the Percent Effect is -0.667%.
For the molecule `CC(C)c1nc(C(=O)N2CCOCC2CC(=O)c2ccco2)c[nH]1` (stereo not given), the Percent Effect is 2.93%.
The same measure, in the same setting: then `OC1CCN(Cc2c(C3CCCNC3)[nH]c3ncccc23)CC1` (stereo not given), with -5.49%; and `CS(=O)(=O)CCC(=O)Nc1cnn(-c2ccccc2Cl)c1`, with -5.57%; and `CC(C)CN1CCN(Cc2nc3ccccc3[nH]2)[C@H]2CS(=O)(=O)C[C@H]21`, with -0.363%.
Consider `O=C(Cn1cnc(NC(=O)CC2CCCC2)n1)NCc1ccccc1`, for which the Percent Effect was -6.6%.
The same measure, in the same setting: then `CN(Cc1ccco1)C(=O)[C@H]1CSCN1C(=O)OC(C)(C)C`, with -4.45%; and `O=C1CN(Cc2nnc(-c3ccccc3Br)o2)CCN1`, with -1.52%; and `CC(C)c1nnc2n1CCN(C(=O)CN1CCc3sccc3C1)C2`, with -3.25%.
On the same count and under the same terms, then `Cn1nccc1C1CCN(Cc2csc(-c3ncccn3)n2)CC1`, with -3.65%; and `COCc1cnc2n1CCN(Cc1cccnc1)C2C` (stereo not given), with -1.07%; and `Cc1ccccc1CS(=O)(=O)CC(=O)NC1CCCCNC1=O` (stereo not given), with -5.33%.
Consider `O=C(Nc1cccc(OCc2cccc(F)c2)c1)C1COCCO1` (stereo not given), for which the Percent Effect was -6.19%.
On the same count and under the same terms, then `Cn1cnnc1C1CCCN(C(=O)NCc2cc[nH]n2)C1` (stereo not given), with -1.36%; and `CS(=O)(=O)NC1CCc2c(ccc(=O)n2CC2CC2)C1` (stereo not given), with -2.67%.
`COc1ccc(Cl)cc1NCC(=O)NCCc1ccccn1`: the Percent Effect was -3.56%.
Still for that read-out and setting: then `CC(C)n1ccnc1CN1CCCN(C(=O)COC2CCCC2)CC1`, with -2.6%; and `COc1cc(C(=O)N(C2CC2)C2CC(=O)NC2=O)ccc1C` (stereo not given), with 0.67%.
Still for that read-out and setting: with `O=C(Nc1ccnc(OC2CCOC2)c1)C1CCC1` (stereo not given) the figure was -2.23%.
Turning to `Cc1ncccc1Oc1nccnc1C1CCN(C(C)C)CC1`, the Percent Effect is -6.52%.
The same measure, in the same setting: with `Cc1cnn(CC2CCCN2C(=O)c2cn(-c3ccccc3)nc2C)c1` (stereo not given) the figure was -2.73%; with `O=C(Cc1ccccn1)N1CCN(C(=O)c2cccc3[nH]ncc23)CC1`, -1.44%; with `Cc1nc2n(n1)CC(NCc1cc(Cl)c3c(c1)OCCCO3)CC2` (stereo not given), -6.19%.
The same measure, in the same setting: then `Cn1cnc2c1CCN(Cc1nc(Cc3ccccc3)no1)C2`, with -2.4%.
Still for that read-out and setting: then `Cc1cnc(CN2CCOC(Cn3nc(C)nc3C)C2)cn1` (stereo not given), with -1.64%.
With `CCN1CCC(c2nc3ccc(NC(C)C)cn3n2)CC1`, the Percent Effect was -3.94%.
The same measure, in the same setting: then `NC(=O)N1CCC2(CCN(Cc3cccc(F)c3)CC2)CC1`, with -2.86%; and `O=C(N[C@@H]1CCNC[C@H]1O)c1ccc(F)c(Cl)c1`, with -3.79%; and `Cc1cnn(CCCNC(=O)N2CCCCC(N3CCCC3)C2)c1` (stereo not given), with -2.45%.

Another assay deals with T1, Ubiquitin-activating enzyme e1, putative (Leishmania donovani (strain BPK282A1)) (UniProt E9BSI1).
T1 sequence (whole entry): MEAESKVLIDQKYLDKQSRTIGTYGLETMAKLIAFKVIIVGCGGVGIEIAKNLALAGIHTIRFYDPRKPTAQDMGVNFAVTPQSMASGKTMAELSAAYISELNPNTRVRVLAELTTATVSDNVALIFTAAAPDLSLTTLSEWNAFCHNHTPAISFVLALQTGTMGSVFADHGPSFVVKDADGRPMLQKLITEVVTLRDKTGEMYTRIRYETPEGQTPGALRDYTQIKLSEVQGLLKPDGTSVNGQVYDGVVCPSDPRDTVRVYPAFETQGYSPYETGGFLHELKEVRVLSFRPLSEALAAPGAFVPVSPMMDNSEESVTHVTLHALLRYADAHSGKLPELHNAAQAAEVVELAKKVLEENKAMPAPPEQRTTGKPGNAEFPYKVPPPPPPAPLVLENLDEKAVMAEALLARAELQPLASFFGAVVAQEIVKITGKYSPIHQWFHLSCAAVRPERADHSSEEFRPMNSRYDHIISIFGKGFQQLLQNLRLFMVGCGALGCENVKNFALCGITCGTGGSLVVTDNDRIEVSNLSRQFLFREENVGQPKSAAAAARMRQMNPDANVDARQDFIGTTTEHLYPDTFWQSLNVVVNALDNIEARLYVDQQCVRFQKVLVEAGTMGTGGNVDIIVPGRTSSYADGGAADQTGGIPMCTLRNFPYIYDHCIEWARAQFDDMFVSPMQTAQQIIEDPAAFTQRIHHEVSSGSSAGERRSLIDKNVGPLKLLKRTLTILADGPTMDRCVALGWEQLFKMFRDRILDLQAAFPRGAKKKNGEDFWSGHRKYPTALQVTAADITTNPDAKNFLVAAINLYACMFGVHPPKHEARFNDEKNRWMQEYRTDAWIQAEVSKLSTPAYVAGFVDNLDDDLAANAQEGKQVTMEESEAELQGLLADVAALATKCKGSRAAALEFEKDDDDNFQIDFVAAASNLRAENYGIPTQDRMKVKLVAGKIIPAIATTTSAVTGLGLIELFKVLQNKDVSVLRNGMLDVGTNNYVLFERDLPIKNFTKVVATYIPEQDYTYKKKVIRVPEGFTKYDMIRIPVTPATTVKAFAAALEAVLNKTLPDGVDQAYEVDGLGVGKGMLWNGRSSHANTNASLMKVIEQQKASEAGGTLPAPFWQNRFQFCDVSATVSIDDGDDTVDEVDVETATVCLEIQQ
Nature of the assay: Leishmania donovani Ubiquitin Activating Enzyme (LdE1). Type of assay: functional. Further details: scale not given: direction of the effect not stated beside the values. The settings on record: 30 µM.
As to `CC(C)(C)c1n[nH]c(C2CN(C(=O)c3cc(Cl)c[nH]3)CCO2)n1` (stereo not given), the Percent Effect was found to be 15.8%.
On the same count and under the same terms, then `Cc1nn(CC(C)C)c(N(C)C)c1CNCc1cc2ccccc2[nH]1`, with 10.8%; and `Cc1ccc(CN2C[C@@H]3COC[C@H](NS(C)(=O)=O)[C@@H]3C2)o1`, with 13.3%; and `CC(=O)Nc1nc(C2CCN(C(C)=O)CC2)cs1`, with 8%.
Still for that read-out and setting: then `COCC(=O)N1Cc2cn(C)nc2C(COc2cccnc2)C1` (stereo not given), with 15.6%; and `O=C(COCc1nc(-c2ccncc2)no1)N1CCCC1`, with 10.4%; and `CCOC(=O)c1sc(NC(=O)CN(C)S(C)(=O)=O)c(C#N)c1C`, with 10.4%.
For `Cc1ccc([C@]2(O)CC[C@H]3CN(Cc4cc(C)c(O)c(C)c4)C[C@H]32)nc1`, the Percent Effect stood at 6.76%.
On to `O=C(C1=CCCC1)N1CCO[C@H]2[C@@H](OCC3CC3)CC[C@@H]21`, for which the Percent Effect stood at 18.7%.
Same read-out and setting: with `Cc1nc(C)n(CC2CCCN2CC(=O)NCc2ccco2)n1` (stereo not given) the figure was 2.74%.
On the same count and under the same terms, with `CCOC(=O)NC(C(=O)NCc1ccc(N2CCCCC2)nc1)C(C)C` (stereo not given) the figure was 13.5%.
Still for that read-out and setting: then `Cc1cc(NC(=O)c2nc(N3CCCC3)ncc2Cl)nc(C(C)C)n1`, with 5.41%.
As to `CC(C)c1nc(C(=O)N2CCOCC2CC(=O)c2ccco2)c[nH]1` (stereo not given), the Percent Effect was -2.63%.
For the molecule `OC1CCN(Cc2c(C3CCCNC3)[nH]c3ncccc23)CC1` (stereo not given), the Percent Effect stood at 12.2%.
Still for that read-out and setting: with `CS(=O)(=O)CCC(=O)Nc1cnn(-c2ccccc2Cl)c1` the figure was 13.5%.
The same measure, in the same setting: then `CC(C)CN1CCN(Cc2nc3ccccc3[nH]2)[C@H]2CS(=O)(=O)C[C@H]21`, with 10.8%; and `O=C(Cn1cnc(NC(=O)CC2CCCC2)n1)NCc1ccccc1`, with 15.8%; and `CN(Cc1ccco1)C(=O)[C@H]1CSCN1C(=O)OC(C)(C)C`, with 15.8%.
Take `O=C1CN(Cc2nnc(-c3ccccc3Br)o2)CCN1`: the Percent Effect was 9.72%.
As for `CC(C)c1nnc2n1CCN(C(=O)CN1CCc3sccc3C1)C2`, the Percent Effect was 5.26%.
The same measure, in the same setting: then `Cn1nccc1C1CCN(Cc2csc(-c3ncccn3)n2)CC1`, with 24.3%; and `COCc1cnc2n1CCN(Cc1cccnc1)C2C` (stereo not given), with 8%.
The same measure, in the same setting: with `Cc1ccccc1CS(=O)(=O)CC(=O)NC1CCCCNC1=O` (stereo not given) the figure was 18.2%; with `O=C(Nc1cccc(OCc2cccc(F)c2)c1)C1COCCO1` (stereo not given), -8%.
Still for that read-out and setting: then `Cn1cnnc1C1CCCN(C(=O)NCc2cc[nH]n2)C1` (stereo not given), with 18.4%; and `CS(=O)(=O)NC1CCc2c(ccc(=O)n2CC2CC2)C1` (stereo not given), with 10.7%; and `COc1ccc(Cl)cc1NCC(=O)NCCc1ccccn1`, with -5.41%.
With `CC(C)n1ccnc1CN1CCCN(C(=O)COC2CCCC2)CC1`, the Percent Effect was determined as 3.8%.
Still for that read-out and setting: then `COc1cc(C(=O)N(C2CC2)C2CC(=O)NC2=O)ccc1C` (stereo not given), with 12.7%; and `O=C(Nc1ccnc(OC2CCOC2)c1)C1CCC1` (stereo not given), with -4.17%.
The same measure, in the same setting: then `Cc1ncccc1Oc1nccnc1C1CCN(C(C)C)CC1`, with 6.76%; and `Cc1cnn(CC2CCCN2C(=O)c2cn(-c3ccccc3)nc2C)c1` (stereo not given), with 2.7%; and `O=C(Cc1ccccn1)N1CCN(C(=O)c2cccc3[nH]ncc23)CC1`, with 3.8%.
As for `Cc1nc2n(n1)CC(NCc1cc(Cl)c3c(c1)OCCCO3)CC2` (stereo not given), the Percent Effect came out at 15.8%.
For `Cn1cnc2c1CCN(Cc1nc(Cc3ccccc3)no1)C2`, the Percent Effect is -7.89%.
The same measure, in the same setting: then `Cc1cnc(CN2CCOC(Cn3nc(C)nc3C)C2)cn1` (stereo not given), with 17.7%; and `CCN1CCC(c2nc3ccc(NC(C)C)cn3n2)CC1`, with -2.7%; and `NC(=O)N1CCC2(CCN(Cc3cccc(F)c3)CC2)CC1`, with 5.2%.
Same read-out and setting: then `O=C(N[C@@H]1CCNC[C@H]1O)c1ccc(F)c(Cl)c1`, with 5.41%; and `Cc1cnn(CCCNC(=O)N2CCCCC(N3CCCC3)C2)c1` (stereo not given), with 15.8%.
